# HttQ103 aggreg – qHTS Multiplex Assay to Identify Dual Action Probes in a Cell Model of Huntington: Aggregate Formation (GFP). AID 1688, 2009. 1.1% of 220,000 active. Potency, µM (titrated, usually from 46.1 µM), without a hit: at the highest dose activity change, negative = inhibition, most hits filed as inhibitors. PC12 HttQ103-GFP aggregates, Acumen cytometry, 40 h; note: potency is the fitted concentration of half-maximal effect; % is set by controls: 0 for no effect and ±100 for the full control effect; nearly all actives have a fitted effect of over 60% in size
#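 PC12 cells with ecdysone-inducible HTT exon1 Q103-GFP, induced by 100 nM tebufenozide, given compounds in a concentration series. GFP aggregates (1–25 um, 6 SD above background) counted in lysates by laser-scanning cytometry, 488 nm excitation.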
# HPGD block – qHTS Assay for Inhibitors of HPGD (15-Hydroxyprostaglandin Dehydrogenase); purified HPGD, NADH fluorescence kinetic, PGE2 substrate; Potency, µM, for the others: at the highest dose activity change, negative = inhibition, actives largely listed as inhibitors; 4.3% of 150,000 active; AID 894, 2007; active = well fitted inhibition curve with a large enough effect, not every such curve was filed as active; inconclusive = small, poorly fitted or top-dose-only effect, or another doubt; inactive = no such curve, though single readings can be large or run the other way; note: potency is the fitted concentration of half-maximal effect; % is set by controls: 0 for no effect and ±100 for the full control effect
# Target sequence (P15428 whole entry, looked up): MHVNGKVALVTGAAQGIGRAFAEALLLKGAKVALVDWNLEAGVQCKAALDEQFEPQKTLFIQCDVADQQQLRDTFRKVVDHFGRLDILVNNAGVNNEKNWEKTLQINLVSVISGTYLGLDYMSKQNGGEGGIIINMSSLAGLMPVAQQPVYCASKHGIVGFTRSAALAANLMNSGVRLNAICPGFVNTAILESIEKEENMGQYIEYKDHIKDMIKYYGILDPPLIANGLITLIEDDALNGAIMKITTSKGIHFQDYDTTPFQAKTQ
#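 NADH formation kinetics: reaction with 30 uM PGE2 and 1 mM NAD+ (final), 20 nM enzyme, Tris-HCl pH 8 with Tween 20, after 15 min compound preincubation at room temperature. Fluorescence change, last versus first of five reads.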
# CBFb-RUNX1 inh – qHTS Assay for Compounds Blocking the Interaction Between CBF-beta and RUNX1 for the Treatment of Acute Myeloid Leukemia. Runt-related transcription factor 1 (Homo sapiens) + Core-binding factor subunit beta …. AlphaScreen CBFb-His/RUNX1-biotin binding, biochemical. Potency, µM (titrated, usually from 59.8 µM), without a hit: top-dose activity, negative = inhibition, usual class: inhibitors. 230,000 tested, under 10 active. AID 1477, 2009; note: % of control where 0% means no effect
#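 AlphaScreen proximity signal reports loss of binding between His-tagged CBF-beta and biotin-labelled RUNX1, each at 30 nM. Proteins are pre-associated for 20 minutes, compounds added for 15 minutes, then beads for 90 minutes, all at ambient temperature.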
# PNC assembly inh – High Content Assay for Compounds that inhibit the Assembly of the Perinucleolar Compartment; PC3M PTB-GFP, PNC prevalence imaging, 16 h; stronger effect = lower value; activity change (PNC), negative = inhibition, % at 10 µM; 3.1% of 140,000 active;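 active = readout at or below -70, meaning at least 70% loss of cells showing the perinucleolar compartment, a nuclear body marking cancer cells; inconclusive = readout between -30 and a set limit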;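 note: plate controls were DMSO wells for no effect and camptothecin positive control wells for full effect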
#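 PC3M cells stably expressing PTB-GFP, 750–1000 cells/well, treated 16 h at 37 °C with compound (23 nl of library stock), in duplicate. After paraformaldehyde fixation and Hoechst stain, imaged at 20x; PNC prevalence scored by image analysis.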
# ALDH1A1 inh – qHTS Assay for Inhibitors of Aldehyde Dehydrogenase 1 (ALDH1A1); Aldehyde dehydrogenase 1A1 (Homo sapiens), P00352; Purified ALDH1A1, NADH fluorescence, propionaldehyde substrate; Potency, µM (top dose mostly 75.3 µM), inactives show at the highest dose activity, negative = inhibition, actives largely listed as inhibitors; 7.3% of 220,000 active; active = well fitted inhibition curve with a large enough effect, not every such curve was filed as active; inconclusive = small, poorly fitted or top-dose-only effect, or another doubt; inactive = no such curve, though single readings can be large or run the other way;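 note: potency is the fitted concentration of half-maximal effect; plate controls were no enzyme wells and a reference inhibitor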
# Target sequence (P00352 whole entry, looked up): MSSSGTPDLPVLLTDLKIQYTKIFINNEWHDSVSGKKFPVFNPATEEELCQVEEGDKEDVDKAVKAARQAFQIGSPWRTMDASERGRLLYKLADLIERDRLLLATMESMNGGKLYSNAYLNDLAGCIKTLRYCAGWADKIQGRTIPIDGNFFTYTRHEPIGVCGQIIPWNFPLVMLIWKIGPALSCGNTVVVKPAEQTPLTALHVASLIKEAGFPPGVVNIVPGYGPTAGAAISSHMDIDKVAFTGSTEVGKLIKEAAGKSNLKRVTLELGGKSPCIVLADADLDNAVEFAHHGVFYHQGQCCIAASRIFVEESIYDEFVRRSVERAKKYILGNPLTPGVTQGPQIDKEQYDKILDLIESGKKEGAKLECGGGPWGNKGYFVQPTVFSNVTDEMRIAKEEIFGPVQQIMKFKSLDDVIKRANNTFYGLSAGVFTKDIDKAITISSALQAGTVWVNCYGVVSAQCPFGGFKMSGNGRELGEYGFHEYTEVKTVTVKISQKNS
# HTT cytoprotect – qHTS Multiplex Assay to Identify Dual Action Probes in a Cell Model of Huntington: Cytoprotection (ATP) | 0.14% of 230,000 active | PC12 HTT-Q103 induced, cytoprotection, ATP luminescence, 40 h | Potency, µM (titrated, usually from 56.4 µM), for inactives: cytoprotection (ATP increase), actives largely listed as activators; note: potency is the fitted concentration of half-maximal effect; % of control where 0% means no effect; nearly all actives have a fitted effect of over 45% in size
#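 Cells were plated at 1500 per well in phenol red-free DMEM with 5% equine and 5% calf serum. Tebufenozide (100 nM final) and compounds were added, then ATPlite reagent, and luminescence was read.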
# * marks the source's active call; other numbers are inactive results; ? = inconclusive; . = no result shown; [ ] = dose if it differs, or a comment. A selection: hits, their analogues and other compounds. The true share with any hit is near 11%. Unless noted, calls come from the whole dose curve; as a rule, active = well fitted curve in the direction sought with a large enough effect; inconclusive = small, poorly fitted or top-dose-only effect, or another doubt; inactive = no such curve, though single readings can be large; an effect the other way counts as inactive or inconclusive.
SMILES,HttQ103 aggreg,HPGD block,CBFb-RUNX1 inh,PNC assembly inh,ALDH1A1 inh,HTT cytoprotect
O=C(O)c1cccc2c1C(=O)c1ccccc1-2,10%[9.22 µM],.,7%,.,22µM*,18%[10 µM]
COc1ccccc1OC(C)C(=O)Nc1nc(-c2ccc(S(=O)(=O)N3CCOCC3)cc2)cs1 (configuration not stated),-7%,-8%,-3%,?,-6%,8%
O=[N+]([O-])c1ccc(NNC(=S)Nc2ccc(F)cc2)cc1,?,22µM*,?,?,1.3µM*,25%[10 µM]
Cn1cc(O)nc1NC(=O)Nc1cccc(Cl)c1,-13%,.,.,.,.,5%
COC(=O)c1oc2ccc(OC)cc2c1N,2.8µM*,?,0%,-10,?,-94%[10 µM]
O=C1Nc2ccccc2C1(O)Cc1ccccn1 (configuration not stated),18%[9.22 µM],.,4%,.,.,0%[10 µM]
Cc1cccc(OCCn2c(=S)[nH]c3ccccc32)c1,-19%,2µM*,-3%,?,1.3µM*,3%[10 µM]
Cc1nc2c(C(=O)O)cnn2c(C)c1Cc1ccccc1F,4%,?,-1%,-5,?,25%[1.9 µM]
COC(=O)N/N=C/c1ccc(-c2ccc(C)c(Cl)c2)o1,11%,14µM*,-5%,3,-11%,?
O=C(CSC1=NCCN1)c1ccccc1,.,-7%,.,.,-2%[13.5 µM],-2%[10 µM]
CC1Cc2ccccc2N1CC(=O)NCc1ccccc1Cl (configuration not stated),-6%,-6%,-6%,?,?,18%[10 µM]
CS(=O)(=O)Nc1cccc(-c2nccc(NCc3ccccc3)n2)c1,.,-8%,.,.,6%,-6%
Nc1nc(Nc2ccccc2)nc2c1ncn2[C@@H]1O[C@@H](CO)[C@H](O)[C@H]1O,.,-6%,17%[21.7 µM],.,-10%,-20%
COc1ccc(/C=C/C(=O)Nc2c(C(=O)O)[nH]c3ccccc23)cc1OC,6%[9.22 µM],.,8%,.,.,6%[10 µM]
CN(C)Cc1ccccc1-c1cncnc1NCc1cccs1,.,-14%,.,.,-8%,5%
CCn1c(CCCc2nc3c([nH]2)c(=O)n(C)c(=O)n3C)nc2c1c(=O)n(C)c(=O)n2C,.,-5%,.,.,3%[13.5 µM],-4%[10 µM]
O=C(Nc1ccc(CCC(=O)N2CCCC2)cc1)c1ncn[nH]1,1%,28µM*,0%,28,9%,-5%[10 µM]
COc1ccc(S(=O)(=O)N2CCc3ccccc32)cc1C(=O)OCc1c(C)noc1C,-21%,-18%,10%,?,3.2µM*,0%[4.97 µM]
COc1ccc(NC(=O)/C=C/c2ccccc2)c([N+](=O)[O-])c1,2%,-1%,7%,-82*,8%,-3%[10 µM]
C/C(Cl)=C/Cn1c(SC(C)C)nc2c1c(=O)[nH]c(=O)n2C,-15%,?,4%,22,5µM*,2%
COCCn1c(=O)c(-c2cccs2)nc2cnc(Nc3ccccc3)nc21,.,-3%,.,.,0%,-8%
CCOc1cc(/C=C2/SC(=S)N(CC(=O)O)C2=O)ccc1OC(=O)c1cccs1,24%[9.22 µM],.,-9%,.,.,-21%[10 µM]
O=C(NC(NNc1ccc([N+](=O)[O-])cc1)(C(F)(F)F)C(F)(F)F)c1ccccc1Cl,?,14µM*,?,-2,14µM*,-56%
O=C(NCCOC12CC3CC(CC(C3)C1)C2)c1cccc(Br)c1,-19%,-9%,0%,-19,7.1µM*,-16%
COC(=O)c1sccc1NC(=S)N(C)C1CCCCC1,12%,.,8%,.,0.35µM*,-15%
SMILES,HttQ103 aggreg,HPGD block,CBFb-RUNX1 inh,PNC assembly inh,ALDH1A1 inh,HTT cytoprotect
CCN(c1ccccc1)S(=O)(=O)c1ccc(Cl)c(NC(=O)CSc2n[nH]c(N)n2)c1,-11%,-1%,1%,19,27%,-11%[10 µM]
COc1ccccc1N(C)S(=O)(=O)c1ccc(C(=O)NC2=NCCS2)cc1,-7%,2%,9%,-5,-4%,18%[1.9 µM]
Cc1ccc(N=C2S/C(=C\c3cn(CC(=O)O)c4ccccc34)C(=O)N2C)cc1,-9%,-13%,-10%,29,?,.
CC(C)CCc1noc(CN2CCN(c3ccc(Cl)cn3)CC2)n1,-2%[9.22 µM],.,23%,.,4µM*,1%[10 µM]
COc1ccc(N2CCN(c3ccc(C(N)=O)cc3[N+](=O)[O-])CC2)cc1,-15%,.,-23%,.,-4%,-27%
Cc1ccc(NC2c3ccccc3C(=O)N2CCN2CCOCC2)cc1 (configuration not stated),-13%,-6%,1%,?,1µM*,-16%
CCN1C(C)=C(C(=O)OC(C)C)C(c2ccccc2Cl)C(C(=O)O)=C1C(=O)O (configuration not stated),.,.,10%,.,.,.
CCn1c(SCC(N)=O)nc2sc3c(c2c1=O)CCN(C)C3,-13%[9.22 µM],.,8%,.,?,-8%[10 µM]
O=S(=O)(CCc1ccccc1)/N=C/c1cccs1,-7%,-17%,11%,-103*,?,-7%
O=C(CN1CCN(c2ccc(O)cc2)CC1)Nc1ccc(SC(F)F)cc1,-15%,-7%,-16%,-3,8.9µM*,7%[10 µM]
CN(C)c1ccc(C(C(=O)NC(C)(C)C)N(C(=O)c2csnn2)C2CC2)cc1 (configuration not stated),24%,?,-3%,-96*,5.6µM*,-19%[10 µM]
O=C(Nc1ccc(S(=O)(=O)Nc2ncccn2)cc1)c1cnc(Cl)c(Cl)c1,3%,.,4%,.,0%,20%
Cc1ccccc1-c1cncnc1NCc1cccnc1,.,.,.,.,17%,8%
CN(C)CCCNC(=O)c1ccc(-c2ccccc2)cc1,-10%,-16%,1%,22,6%,-24%
COc1ccc(OC)c(C2=Nn3c(nnc3-c3ccco3)SC2)c1,-7%,28µM*,0%,38,-5%,-19%
CCOC(=O)c1c(-c2ccccc2)csc1NC(=O)c1cc2ccccc2oc1=O,3%,-11%,-2%,8,-2%,-9%[10 µM]
CN(c1ccccc1)c1ccc(/C=C(\C#N)c2nnc3n2CCCCC3)cc1[N+](=O)[O-],-9%,.,?,-91*,?,-7%[10 µM]
Cc1nc2nc(Cc3ccccc3)nn2c(C)c1Cl,-17%,-17%,-3%,3,14µM*,-10%[0.074 µM]
O=C(c1ccc(F)cc1)N1CCN=C1c1ccccc1,4%,-6%,1%,-96*,-3%,.

# Compound activity: PubChem, National Center for Advancing Translational Sciences (NCATS)
